This passage reports outcome and AC50 results from PubChem BioAssay (EPA / NIEHS).

Each structure is given as a SMILES string. Inconclusive results are not listed. The source made the active and inactive calls. How the source made its calls: active means hit-call score of the fitted dose curve at least 0.9, where 1 is the maximum; inconclusive means response in the unintended direction; inactive means score below 0.9.

The target in experiment [1] is Estrogen receptor (Homo sapiens) (UniProt P03372). Put plainly: OT_ER_ERaERa_1440: Odyssey Thera (OT) 24-hour HEK293T Protein-Complementation Assay for Estrogen Receptor-alpha/-alpha Homodimer (AID 2283349).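 Further: hits raise fluorescence above DMSO for agonists and antagonists alike.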 Summed up:
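HEK293T, stable ERα LBD (aa 310-547) homodimer PCA; 24 h compound exposure; mean fluorescence intensity (nuclear for agonists, nuclear plus cytoplasmic for antagonists) vs vehicle; positive fitting direction, DMSO baseline.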

The target is the same in experiment [2]. The experiment in a line: OT_ER_ERaERa_0480: Odyssey Thera (OT) 8-hour HEK293T Protein-Complementation Assay for Estrogen Receptor-alpha/-alpha Homodimer (AID 2283351).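 Further: rise in fluorescence from reassembled reporter fragments on ERα LBD homodimer in nucleus or whole cell.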 Summed up:
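Read-out: fluorescence intensity rise relative to DMSO, nuclear for agonists, nuclear plus cytoplasmic for antagonists. Construct is the ERα LBD (aa 310-547) homodimer fragment-complementation pair, stably expressed in HEK293T; exposure 8 h.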

The target of experiment [3] is T1, Estrogen receptor (Homo sapiens) + Estrogen receptor beta (Homo sapiens) (UniProt P03372+Q92731). Put plainly: OT_ER_ERaERb_0480: Odyssey Thera (OT) 8-hour HEK293T Protein-Complementation Assay for Estrogen Receptor-alpha/-beta Heterodimer (AID 2283352). Summed up: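 Increase in mean fluorescence intensity, measured by laser scanning plate cytometry, reported ER-alpha/ER-beta LBD complementation in HEK293T cells after 8 h chemical exposure. DMSO served as baseline; basal signal is low, punctate and cytoplasmic.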
T1 sequence (P03372 whole entry, looked up, the tested form may be a part): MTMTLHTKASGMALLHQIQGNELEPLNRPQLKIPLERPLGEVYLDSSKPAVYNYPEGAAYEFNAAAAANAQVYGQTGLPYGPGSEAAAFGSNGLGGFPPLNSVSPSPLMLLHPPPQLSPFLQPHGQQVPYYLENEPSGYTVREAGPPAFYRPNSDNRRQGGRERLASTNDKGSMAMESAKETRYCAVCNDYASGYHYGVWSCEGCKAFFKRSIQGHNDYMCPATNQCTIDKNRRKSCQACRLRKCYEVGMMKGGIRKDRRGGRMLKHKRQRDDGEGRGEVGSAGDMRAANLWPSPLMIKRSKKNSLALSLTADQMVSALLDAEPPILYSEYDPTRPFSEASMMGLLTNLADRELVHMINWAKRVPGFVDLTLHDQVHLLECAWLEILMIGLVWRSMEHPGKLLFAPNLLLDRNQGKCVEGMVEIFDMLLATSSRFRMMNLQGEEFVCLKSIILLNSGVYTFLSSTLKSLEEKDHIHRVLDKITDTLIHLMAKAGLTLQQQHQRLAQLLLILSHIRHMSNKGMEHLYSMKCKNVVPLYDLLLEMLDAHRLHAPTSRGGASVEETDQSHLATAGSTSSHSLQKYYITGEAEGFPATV
T1 sequence (Q92731 whole entry, looked up, the tested form may be a part): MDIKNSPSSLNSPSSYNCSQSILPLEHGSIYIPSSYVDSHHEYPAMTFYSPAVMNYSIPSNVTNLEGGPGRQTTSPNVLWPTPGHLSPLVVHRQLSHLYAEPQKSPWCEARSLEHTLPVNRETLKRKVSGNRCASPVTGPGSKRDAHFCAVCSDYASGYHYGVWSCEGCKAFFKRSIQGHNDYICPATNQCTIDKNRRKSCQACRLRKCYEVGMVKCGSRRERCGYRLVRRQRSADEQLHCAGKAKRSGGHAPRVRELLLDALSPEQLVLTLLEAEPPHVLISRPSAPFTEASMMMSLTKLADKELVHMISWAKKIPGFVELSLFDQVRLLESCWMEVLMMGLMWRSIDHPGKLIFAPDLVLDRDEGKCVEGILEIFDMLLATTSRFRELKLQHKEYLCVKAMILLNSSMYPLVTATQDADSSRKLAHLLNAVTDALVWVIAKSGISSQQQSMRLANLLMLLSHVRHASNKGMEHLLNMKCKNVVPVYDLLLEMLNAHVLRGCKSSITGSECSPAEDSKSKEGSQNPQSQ

The target of experiment [4] is T1, Estrogen receptor (Homo sapiens) + Estrogen receptor beta (Homo sapiens). The experiment in a line: OT_ER_ERaERb_1440: Odyssey Thera (OT) 24-hour HEK293T Protein-Complementation Assay for Estrogen Receptor-alpha/-beta Homodimer (AID 2283356).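 Further: heteromer of ER alpha and ER beta binding domains; hits raise reporter fluorescence and both agonists and antagonists give an increase.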 Summed up: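 Heterodimerisation of ERα (aa 310-547) and ERβ (aa 263-489) ligand binding domains was tracked as fluorescence gain in stably transfected HEK293T cells following 24 h dosing, normalised to DMSO controls.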

Experiment [5] deals with Estrogen receptor beta (Homo sapiens) (UniProt Q92731). The experiment in a line: OT_ER_ERbERb_0480: Odyssey Thera (OT) 8-hour HEK293T Protein-Complementation Assay for Estrogen Receptor-beta/-beta Homodimer (AID 2283357).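 Further: active means signal gain over DMSO baseline.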 Summed up:
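ER-beta LBD homodimer PCA stably expressed in HEK293T; 8 h compound exposure, then formaldehyde fixation and Draq5 staining. Gain in nuclear/cytoplasmic fluorescence intensity versus DMSO vehicle, read on laser scanning cytometer.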

The target in experiment [6] is Estrogen receptor (Homo sapiens) (UniProt P03372). The experiment in a line: NVS_NR_hER: NovaScreen (NVS) Nuclear Receptor Binding Assay for human Estrogen Receptor (ER) (AID 2283348). Summed up: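 Cell-free MCF7-derived ER preparation, specific radioligand displaced by test compound, read by scintillation counting 18 h post-dosing. Duplicate single-point 25 uM screen, then concentration-response confirmation; DMSO baseline.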
Chain of Estrogen receptor (Homo sapiens) (P03372 whole entry, looked up, the tested form may be a part): as the sequence (P03372 whole entry, looked up, the tested form may be a part) above

In experiment [7] the target is Retinoic acid receptor alpha (Homo sapiens) (UniProt P10276). Put plainly: NVS_NR_hRAR_Antagonist: NovaScreen (NVS) Nuclear Receptor Binding Assay for human Retinoic Acid Alpha Receptor Antagonism (RAR) (AID 2283358). Summed up: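 RARalpha antagonism was read by TR-FRET as loss of binding signal versus DMSO, 2 h after chemical addition, in a biochemical format. Single-concentration duplicates (25 uM) were run first, and actives were retested in concentration series.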
Chain of Retinoic acid receptor alpha (Homo sapiens) (P10276 whole entry, looked up): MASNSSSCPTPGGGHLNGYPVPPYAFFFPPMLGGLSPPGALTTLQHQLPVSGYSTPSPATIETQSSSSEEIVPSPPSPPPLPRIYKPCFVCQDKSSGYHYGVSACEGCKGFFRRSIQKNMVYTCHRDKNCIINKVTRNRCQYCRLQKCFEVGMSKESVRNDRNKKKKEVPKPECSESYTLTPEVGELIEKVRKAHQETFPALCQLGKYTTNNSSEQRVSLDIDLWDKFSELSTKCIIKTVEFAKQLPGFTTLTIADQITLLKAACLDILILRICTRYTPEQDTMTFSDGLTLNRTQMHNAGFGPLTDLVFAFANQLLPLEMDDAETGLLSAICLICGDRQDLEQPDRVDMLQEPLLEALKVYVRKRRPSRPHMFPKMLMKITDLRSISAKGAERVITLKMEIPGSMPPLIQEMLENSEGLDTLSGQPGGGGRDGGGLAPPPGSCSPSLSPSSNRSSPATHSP

The next experiment has as its target PGR (gene 5241) (UniProt P06401). The experiment in a line: NVS_NR_hPR: NovaScreen (NVS) Nuclear Receptor Binding Assay for human Progestron Receptor (PR) (AID 2283360).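 Further: active means loss of bound radioligand signal versus DMSO baseline.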 Summed up: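 Cell-free radioligand binding using receptor protein extracted from T47D cells, read by scintillation counting 18 hours after dosing. Loss of signal relative to DMSO baseline indicates displacement; primary screen single concentration 25 uM in duplicate, actives followed in concentration series.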

The target in experiment [8] is chimpanzee Androgen Receptor (AR), AR (gene 747460) (UniProt O97775). Put plainly: NVS_NR_cAR: NovaScreen (NVS) Nuclear Receptor Binding Assay for chimpanzee Androgen Receptor (AR) (AID 2283346).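 Further: radioligand displacement from AR measured by scintillation counting in a cell-free assay; a loss of bound radioligand signal versus DMSO counts as binding.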 Summed up: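 Cell-free competition binding with insect-cell (Sf9/Sf21) extracted chimpanzee AR; scintillation signal from lysate at 72 h. Screened in duplicate at 25 uM, then concentration-response for actives; fitting relative to DMSO.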

In experiment [9] the target is guinea pig Sigma Receptor, Non-selective Binding, SIGMAR1 (gene 100135589) (UniProt Q60492). Put plainly: NVS_OR_gSIGMA_NonSelective: NovaScreen (NVS) Nuclear Receptor Binding Assay for guinea pig Sigma Receptor, Non-selective Binding (AID 2283367). Summed up: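 Guinea pig brain membrane sigma sites were labelled with a radioligand, and bound radioactivity was counted after filtration 1 h post-dose. Compounds were screened at 25 uM in duplicate, then retested as concentration series when active.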

The target of experiment [10] is Bile acid receptor (Homo sapiens) (UniProt Q96RI1). The experiment in a line: NVS_NR_hFXR_Antagonist: NovaScreen (NVS) Nuclear Receptor Binding Assay for human Farnesoid X Receptor Antagonism (FXR) (AID 2283350). Summed up: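 Antagonist-format time-resolved FRET binding assay with extracted human receptor protein, read 1 hour after compound addition. Compounds first screened at 25 uM in duplicate, then actives tested in concentration series, with loss of signal relative to DMSO.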
Chain of Bile acid receptor (Homo sapiens) (Q96RI1 whole entry, looked up): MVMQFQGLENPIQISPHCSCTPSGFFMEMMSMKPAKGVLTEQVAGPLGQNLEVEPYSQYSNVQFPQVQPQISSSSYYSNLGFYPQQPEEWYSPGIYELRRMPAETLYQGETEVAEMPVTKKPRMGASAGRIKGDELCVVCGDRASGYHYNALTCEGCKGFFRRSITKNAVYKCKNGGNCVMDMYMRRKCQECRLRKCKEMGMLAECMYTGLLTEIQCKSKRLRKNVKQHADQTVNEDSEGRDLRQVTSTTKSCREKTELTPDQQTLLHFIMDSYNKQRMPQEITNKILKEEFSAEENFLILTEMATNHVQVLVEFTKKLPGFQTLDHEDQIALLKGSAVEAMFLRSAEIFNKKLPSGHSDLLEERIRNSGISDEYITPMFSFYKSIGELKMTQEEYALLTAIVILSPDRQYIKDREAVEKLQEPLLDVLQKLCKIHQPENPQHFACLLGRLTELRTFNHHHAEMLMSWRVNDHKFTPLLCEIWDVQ

In experiment [11] the target is Androgen Receptor/SRC-1 Co-activator, AR (gene 367) (UniProt P10275). The experiment in a line: OT_AR_ARSRC1_0960: Odyssey Thera (OT) 16-hour HEK293T Protein-Complementation Assay for Androgen Receptor/SRC-1 Co-activator (AID 2283353).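 Further: actives raise the signal above DMSO so potency reflects increased AR and SRC-1 complex.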 Summed up: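 Readout: 488 nm nuclear-to-cytoplasmic fluorescence ratio from imaging of at least 400 cells per image, 16 h post-dose. Reporter is Venus YFP complementation between AR and SRC-1 fusions, stably expressed in HEK293T; activity scored upward relative to DMSO.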
Chain of Androgen Receptor/SRC-1 Co-activator, AR (gene 367) (P10275 whole entry, looked up, the tested form may be a part): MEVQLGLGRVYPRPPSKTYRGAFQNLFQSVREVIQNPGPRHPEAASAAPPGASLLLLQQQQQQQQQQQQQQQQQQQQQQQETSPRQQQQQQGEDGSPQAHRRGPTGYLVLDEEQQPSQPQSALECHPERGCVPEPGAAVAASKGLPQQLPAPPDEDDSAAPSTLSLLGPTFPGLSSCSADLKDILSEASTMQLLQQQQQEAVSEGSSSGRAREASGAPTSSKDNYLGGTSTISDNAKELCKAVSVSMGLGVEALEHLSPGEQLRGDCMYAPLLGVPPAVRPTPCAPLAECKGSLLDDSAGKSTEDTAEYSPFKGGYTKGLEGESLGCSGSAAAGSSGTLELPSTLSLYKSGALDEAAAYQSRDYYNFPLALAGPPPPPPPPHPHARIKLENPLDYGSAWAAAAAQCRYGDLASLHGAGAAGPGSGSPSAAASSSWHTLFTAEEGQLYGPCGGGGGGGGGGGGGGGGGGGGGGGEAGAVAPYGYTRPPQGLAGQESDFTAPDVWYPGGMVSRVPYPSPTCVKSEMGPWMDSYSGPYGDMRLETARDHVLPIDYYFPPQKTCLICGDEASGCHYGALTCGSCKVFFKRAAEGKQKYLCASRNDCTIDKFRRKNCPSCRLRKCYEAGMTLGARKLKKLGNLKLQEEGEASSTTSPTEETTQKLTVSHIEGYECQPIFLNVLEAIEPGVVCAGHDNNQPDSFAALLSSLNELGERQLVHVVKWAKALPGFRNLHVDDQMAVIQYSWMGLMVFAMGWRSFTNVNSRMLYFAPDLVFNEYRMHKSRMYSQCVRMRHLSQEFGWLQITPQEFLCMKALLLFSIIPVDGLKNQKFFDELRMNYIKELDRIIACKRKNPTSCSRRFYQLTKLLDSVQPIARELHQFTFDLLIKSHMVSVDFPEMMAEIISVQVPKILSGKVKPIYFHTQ

The target is the same in experiment [12]. The experiment in a line: OT_AR_ARSRC1_0480: Odyssey Thera (OT) 8-hour HEK293T Protein-Complementation Assay for Androgen Receptor/SRC-1 Co-activator (AID 2283354).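 Further: hits raise the complementation signal above DMSO so AC50 marks enhancers.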 Summed up:
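Reconstituted split-Venus YFP signal from AR–SRC-1 interaction, read by imaging 8 h post-dose in stable HEK293T lines. The 488 nm nucleus-to-cytoplasm ratio (≥400 cells/image) was fitted upward against DMSO.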

For experiment [13], the target named is Glucocorticoid receptor (Homo sapiens) (UniProt P04150). Put plainly: NVS_NR_hGR: NovaScreen (NVS) Nuclear Receptor Binding Assay for human Glucocorticoid Receptor (GR) (AID 2283363).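 On AC50: activity is loss of specific radioligand binding signal relative to DMSO.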 Summed up:
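Compounds first tested in duplicate at 25 uM, actives followed up in concentration series. Binding to extracted GR protein measured as competitive radioligand displacement, filter scintillation read 16 h post-dosing, normalised to DMSO.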

For experiment [14], the target named is rat Androgen Receptor (AR), Ar (gene 24208) (UniProt P15207). Put plainly: NVS_NR_rAR: NovaScreen (NVS) Nuclear Receptor Binding Assay for rat Androgen Receptor (AR) (AID 2283366). Summed up:
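Actives from a duplicate single-concentration (25 uM) primary run went on to concentration series. Displacement of radioligand was counted by filtration and scintillation, 18 h post-dose, using prostate extracts from testosterone-pretreated rats, with DMSO as baseline.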

In experiment [15] the target is Nuclear receptor subfamily 1 group I member 2 (Homo sapiens) (UniProt O75469). The experiment in a line: NVS_NR_hPXR: NovaScreen (NVS) Nuclear Receptor Binding Assay for human Pregnane X Receptor (PXR) (AID 2283365).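 Further: a drop in FRET signal versus DMSO baseline means the compound binds.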 Summed up:
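Binding was measured by time-resolved fluorescence resonance energy transfer after a 2 h exposure of extracted human PXR protein without cells. Compounds were first tested at 25 uM in duplicate, with concentration series for actives; DMSO defined baseline.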

Chain of PGR (gene 5241) (P06401 whole entry, looked up): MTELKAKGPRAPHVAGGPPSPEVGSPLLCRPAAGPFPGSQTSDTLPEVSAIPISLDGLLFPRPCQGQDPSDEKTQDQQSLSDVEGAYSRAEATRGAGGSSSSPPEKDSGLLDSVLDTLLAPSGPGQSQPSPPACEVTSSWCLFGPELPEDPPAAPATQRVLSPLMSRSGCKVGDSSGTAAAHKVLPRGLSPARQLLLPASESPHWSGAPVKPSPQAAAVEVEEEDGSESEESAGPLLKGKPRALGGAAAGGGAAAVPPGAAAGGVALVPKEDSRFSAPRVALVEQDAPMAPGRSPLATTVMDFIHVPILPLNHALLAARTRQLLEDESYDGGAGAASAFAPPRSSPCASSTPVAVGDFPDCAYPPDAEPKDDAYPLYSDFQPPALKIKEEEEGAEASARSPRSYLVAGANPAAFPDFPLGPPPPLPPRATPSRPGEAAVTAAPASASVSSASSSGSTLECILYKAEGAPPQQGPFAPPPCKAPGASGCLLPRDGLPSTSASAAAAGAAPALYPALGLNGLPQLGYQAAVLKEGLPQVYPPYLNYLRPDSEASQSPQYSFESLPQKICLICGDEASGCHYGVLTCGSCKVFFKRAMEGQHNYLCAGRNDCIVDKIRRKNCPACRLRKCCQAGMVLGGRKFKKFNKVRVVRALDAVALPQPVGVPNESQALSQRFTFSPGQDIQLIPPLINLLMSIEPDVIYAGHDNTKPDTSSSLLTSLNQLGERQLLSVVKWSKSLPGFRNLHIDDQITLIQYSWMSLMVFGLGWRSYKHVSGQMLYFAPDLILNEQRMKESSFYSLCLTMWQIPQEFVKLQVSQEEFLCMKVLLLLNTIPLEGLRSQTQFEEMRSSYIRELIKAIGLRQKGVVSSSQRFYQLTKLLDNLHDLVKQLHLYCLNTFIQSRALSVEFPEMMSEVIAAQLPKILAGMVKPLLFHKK
Chain of Estrogen receptor beta (Homo sapiens) (Q92731 whole entry, looked up, the tested form may be a part): as the sequence (Q92731 whole entry, looked up, the tested form may be a part) above

As to `O=C(Nc1ccccc1-c1ccc(Cl)cc1)c1cccnc1Cl`, the molecule was classed as inactive in experiment [1], in experiment [2], in experiment [3], in experiment [4] and in experiment [5].
One may read the AC50 as the concentration at which the activity in the assay is half-maximal. As for `Cc1c(COC(=O)[C@@H]2[C@H](/C=C(\Cl)C(F)(F)F)C2(C)C)cccc1-c1ccccc1`, the call (in experiment [6]; in experiment [2]; in experiment [3]; in experiment [5]; in experiment [7]; with PGR (gene 5241)) was inactive. The AC50 in experiment [4] was 72.3 µM (active).
Turning to `O=C(O)c1c(Cl)ccc2cc(Cl)cnc12`, the call in [1], in experiment [2], in experiment [3], in [4] and in experiment [5] was inactive.
Turning to `CNC(=O)Oc1cccc2ccccc12`, the outcome (in [6]; in experiment [1]; in experiment [2]; in [7]; with PGR (gene 5241)) was inactive.
Turning to `CCN(CC)C(=O)C(C)Oc1cccc2ccccc12` (stereo not given), the values for the half-maximal activity concentration (AC50) in experiment [8] and in [9] were 11.5 µM (active) and 18.8 µM (active), respectively. In addition, the call in experiment [2], in [3], in experiment [4] and in [5] was inactive.
Regarding `COCc1cnc(C2=NC(C)(C(C)C)C(=O)N2)c(C(=O)O)c1` (stereo not given), the molecule was called inactive in experiment [1], in experiment [2], in [3], in experiment [11], in experiment [12] and in [4]. In addition, the result in experiment [5] and in [7] was inactive. Besides, in experiment [10], the AC50 is 30.3 µM (active).
Take `CCCCC(O)(Cn1cncn1)c1ccc(Cl)cc1Cl` (stereo not given): the AC50 in experiment [8] is 25 µM (active); in [11] it was 72.5 µM (active); in experiment [12] it was 75.8 µM (active); in experiment [13], 1.29 µM (active). Further, the call in [1], in experiment [10], in experiment [2], in experiment [3], in experiment [4] and in experiment [5] was inactive. For the same molecule, the outcome (with PGR (gene 5241); in [14]) was inactive.
Turning to `CN/C(=N\[N+](=O)[O-])NCc1cnc(Cl)s1`, the molecule was called inactive in experiment [1], in experiment [2], in experiment [3] and in experiment [4].
Consider `N#Cc1c(Cl)cccc1Cl`, for which the call (in experiment [1]; in [2]; in [3]; in experiment [4]; in [5]; in the experiment with PGR (gene 5241)) was inactive. The molecule was called inactive in experiment [13] and in [15].
Take `COC(=O)NC(=S)Nc1ccccc1NC(=S)NC(=O)OC`: the outcome in experiment [1], in experiment [2], in experiment [3], in experiment [4] and in experiment [5] was inactive.
`CCNC(=O)NC(=O)C(C#N)=NOC`: the outcome in [1], in experiment [10], in experiment [2], in [13] and in experiment [15] was inactive.
Regarding `Clc1cccc(C(Cl)(Cl)Cl)n1`, the result in experiment [1], in experiment [2], in [3], in experiment [11], in [12] and in [4] was inactive.
For `CC1(C)CCC(=Cc2ccc(Cl)cc2)C1(O)Cn1cncn1` (stereo not given), the AC50 in [8] is 0.672 µM (active); in experiment [11], 16.3 µM (active); in experiment [12] it was 15.5 µM (active). In addition, the molecule was classed as inactive in [1], in [2], in experiment [3], in [4] and in experiment [5].
`C=C(C)CN(CC)c1c([N+](=O)[O-])cc(C(F)(F)F)cc1[N+](=O)[O-]`: the result in experiment [8], in experiment [2] and in [5] was inactive. For the same molecule, the AC50 in experiment [3] is 50 µM (active); in experiment [4], 79.2 µM (active).
With `CS(=O)(=O)c1ccc(C(=O)C2C(=O)CCCC2=O)c([N+](=O)[O-])c1`, in experiment [8], the AC50 was 17.6 µM (active). Besides, the molecule was called inactive in experiment [2], in [3], in experiment [4] and in experiment [5].
